Compounds without any hit were thinned out: in the full panel of roughly 83,000, 20% have a hit.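 96-well plates, one dose, 48 hours. Percent growth reported; active if below 10.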 Unmarked numbers belong to inactive results. Active and inactive are the calls of the source.
Columns and labels:
Assay in all cases: NCI-60 one-dose screen, 48 h (100 = growth as untreated, 0 = no growth, -100 = all killed)
Details in all cases: 10 µM unless noted
NCI-H23 lung = test system: NCI-H23 lung
NCI-H226 lung = test system: NCI-H226 lung
NCI-H322M lung = test system: NCI-H322M lung
NCI-H460 lung = test system: NCI-H460 lung
NCI-H522 lung = test system: NCI-H522 lung
A549/ATCC NSCLC = test system: A549/ATCC NSCLC
786-0 renal = test system: 786-0 renal
COLO 205 colon = test system: COLO 205 colon
DU-145 prostate = test system: DU-145 prostate
K-562 leukemia = test system: K-562 leukemia
MALME-3M melanoma = test system: MALME-3M melanoma
MDA-MB-231 breast = test system: MDA-MB-231 breast
RXF 393 renal = test system: RXF 393 renal
SF-268 CNS = test system: SF-268 CNS
SF-295 CNS = test system: SF-295 CNS
SF-539 CNS = test system: SF-539 CNS
UACC-257 melanoma = test system: UACC-257 melanoma
M14 melanoma = test system: M14 melanoma

## COc1ccc(/C=C/c2nc3ccccc3c(=O)n2-c2ccc(C#Cc3ccc(C(C)(C)C)cc3)cc2C)c(OC)c1
NCI-H23 lung
  growth: 94%
NCI-H226 lung
  growth: 87.3%
NCI-H322M lung
  growth: 101%
NCI-H460 lung
  growth: 85%
NCI-H522 lung
  growth: 70.2%
A549/ATCC NSCLC
  growth: 91.2%
786-0 renal
  growth: 101%
COLO 205 colon
  growth: 97.9%
DU-145 prostate
  growth: 109%
K-562 leukemia
  growth: 63.9%
MALME-3M melanoma
  growth: 94.8%
MDA-MB-231 breast
  growth: 89.5%
RXF 393 renal
  growth: 113%
SF-268 CNS
  growth: 96.9%
SF-295 CNS
  growth: 101%
SF-539 CNS
  growth: 97.1%
UACC-257 melanoma
  growth: 72.8%
M14 melanoma
  growth: 96.8%

## COc1ccc(Cl)cc1Nc1nc(C(F)(F)F)ccc1C(=O)NN
NCI-H23 lung
  growth: 39.9%
NCI-H226 lung
  growth: 24.1%
NCI-H322M lung
  growth: 4.64% (active)
NCI-H460 lung
  growth: 70.3%
NCI-H522 lung
  growth: 12.9%
A549/ATCC NSCLC
  growth: 47.6%
786-0 renal
  growth: 2.09% (active)
COLO 205 colon
  growth: 12.5%
DU-145 prostate
  growth: 40%
K-562 leukemia
  growth: 55.7%
MALME-3M melanoma
  growth: 8.85% (active)
MDA-MB-231 breast
  growth: 5.57% (active)
RXF 393 renal
  growth: -3.01% (active)
SF-268 CNS
  growth: 26.4%
SF-295 CNS
  growth: 16.7%
SF-539 CNS
  growth: 31.2%
UACC-257 melanoma
  growth: 28.3%
M14 melanoma
  growth: 38%

## CCCC(CCC)(C(N)=O)C(=O)O
NCI-H23 lung
  growth: 105%
NCI-H226 lung
  growth: 98.5%
NCI-H322M lung
  growth: 111%
NCI-H522 lung
  growth: 97.2%
A549/ATCC NSCLC
  growth: 97.8%
786-0 renal
  growth: 113%
COLO 205 colon
  growth: 106%
DU-145 prostate
  growth: 108%
K-562 leukemia
  growth: 120%
MALME-3M melanoma
  growth: 111%
MDA-MB-231 breast
  growth: 116%
RXF 393 renal
  growth: 124%
SF-268 CNS
  growth: 102%
SF-295 CNS
  growth: 107%
SF-539 CNS
  growth: 120%
UACC-257 melanoma
  growth: 102%
M14 melanoma
  growth: 108%

## Clc1ccc(Cl)c(N=Cc2ccc3c(c2)OCO3)c1
NCI-H23 lung
  growth: 99.2%
NCI-H226 lung
  growth: 103%
NCI-H322M lung
  growth: 108%
NCI-H460 lung
  growth: 116%
NCI-H522 lung
  growth: 88.7%
A549/ATCC NSCLC
  growth: 96.9%
786-0 renal
  growth: 110%
COLO 205 colon
  growth: 109%
DU-145 prostate
  growth: 120%
K-562 leukemia
  growth: 103%
MALME-3M melanoma
  growth: 111%
MDA-MB-231 breast
  growth: 124%
RXF 393 renal
  growth: 111%
SF-268 CNS
  growth: 105%
SF-295 CNS
  growth: 106%
SF-539 CNS
  growth: 116%
UACC-257 melanoma
  growth: 103%
M14 melanoma
  growth: 102%

## COc1ccc(-c2cc(C(=O)Nc3ccc(Br)cc3)nc3[nH]c(=O)sc23)cc1
NCI-H23 lung
  growth: 23.6%
NCI-H226 lung
  growth: 63.4%
NCI-H322M lung
  growth: 46.8%
NCI-H460 lung
  growth: 28.8%
NCI-H522 lung
  growth: -9.13% (active)
A549/ATCC NSCLC
  growth: 20.3%
786-0 renal
  growth: 57.2%
COLO 205 colon
  growth: 42.3%
DU-145 prostate
  growth: 54.9%
K-562 leukemia
  growth: 27%
MALME-3M melanoma
  growth: 25%
MDA-MB-231 breast
  growth: 84.8%
RXF 393 renal
  growth: 65.1%
SF-268 CNS
  growth: 51.6%
SF-295 CNS
  growth: 53.2%
SF-539 CNS
  growth: 43.6%
UACC-257 melanoma
  growth: 16.4%
M14 melanoma
  growth: 44.4%

## CC1=C(/C=C/C(C)=C/C=C(C(=O)O)\C(C)=C\C(=O)O)C(C)(C)CCC1
NCI-H23 lung
  growth: 101%
NCI-H226 lung
  growth: 112%
NCI-H322M lung
  growth: 103%
NCI-H460 lung
  growth: 104%
NCI-H522 lung
  growth: 77.9%
A549/ATCC NSCLC
  growth: 93.7%
786-0 renal
  growth: 99.5%
COLO 205 colon
  growth: 112%
DU-145 prostate
  growth: 109%
K-562 leukemia
  growth: 87%
MALME-3M melanoma
  growth: 128%
MDA-MB-231 breast
  growth: 98.6%
RXF 393 renal
  growth: 106%
SF-268 CNS
  growth: 100%
SF-295 CNS
  growth: 130%
SF-539 CNS
  growth: 93.6%
UACC-257 melanoma
  growth: 92.4%
M14 melanoma
  growth: 101%

## CC(C)N(C(=S)SSC(=S)N(C(C)C)C(C)C)C(C)C
NCI-H23 lung
  growth: 101%
NCI-H226 lung
  growth: 109%
NCI-H322M lung
  growth: 108%
NCI-H460 lung
  growth: 110%
NCI-H522 lung
  growth: 75.7%
A549/ATCC NSCLC
  growth: 95.9%
786-0 renal
  growth: 101%
COLO 205 colon
  growth: 112%
DU-145 prostate
  growth: 109%
K-562 leukemia
  growth: 73.3%
MALME-3M melanoma
  growth: 101%
MDA-MB-231 breast
  growth: 119%
RXF 393 renal
  growth: 120%
SF-268 CNS
  growth: 103%
SF-295 CNS
  growth: 101%
SF-539 CNS
  growth: 108%
UACC-257 melanoma
  growth: 93.4%
M14 melanoma
  growth: 101%

## O=C(Nc1cccc(Cl)c1)Nc1ccccc1Cl
NCI-H23 lung
  growth: 73.1%
NCI-H226 lung
  growth: 108%
NCI-H322M lung
  growth: 99.8%
NCI-H460 lung
  growth: 86%
NCI-H522 lung
  growth: 42.6%
A549/ATCC NSCLC
  growth: 80.8%
786-0 renal
  growth: 82.1%
COLO 205 colon
  growth: 121%
DU-145 prostate
  growth: 95.8%
K-562 leukemia
  growth: 61.3%
MALME-3M melanoma
  growth: 92%
MDA-MB-231 breast
  growth: 73.8%
RXF 393 renal
  growth: 117%
SF-268 CNS
  growth: 91%
SF-295 CNS
  growth: 80.7%
SF-539 CNS
  growth: 104%
UACC-257 melanoma
  growth: 86.8%
M14 melanoma
  growth: 106%

## COc1ccc(C2=NNC(c3ccc(Oc4nc5c(c(=O)n(C)c(=O)n5C)n4C)c(OC)c3)C2)cc1 (stereo unspecified)
NCI-H23 lung
  growth: 103%
NCI-H226 lung
  growth: 89.7%
NCI-H322M lung
  growth: 102%
NCI-H460 lung
  growth: 95%
NCI-H522 lung
  growth: 84.4%
A549/ATCC NSCLC
  growth: 90.5%
786-0 renal
  growth: 98.7%
COLO 205 colon
  growth: 127%
DU-145 prostate
  growth: 109%
K-562 leukemia
  growth: 112%
MALME-3M melanoma
  growth: 103%
MDA-MB-231 breast
  growth: 93.3%
RXF 393 renal
  growth: 87.5%
SF-268 CNS
  growth: 93.4%
SF-295 CNS
  growth: 88.9%
SF-539 CNS
  growth: 97.8%
UACC-257 melanoma
  growth: 97.8%
M14 melanoma
  growth: 96.9%

From PubChem BioAssay (NCI)
